Bioassay records as filed in PubChem.
VCAM1 pot: TNF alpha stimulated VCAM1 expression potentiation; HUVEC TNFa-stimulated VCAM-1 immunofluorescence, high-content imaging; scaled per plate to unstimulated/TNFa-only wells; activation, % at 2 µM; actives 0.19% (n = 93,000);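 active = activation above the screen mean plus 3 SD, with well images confirming the hit on visual review, cut at about 28% in these data, passing the limit was not always enough; inconclusive = activation above that limit but images do not confirm it; inactive = activation not above that limit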;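 note: signal is the number of cytoplasmic VCAM-1 stained grains per positive cell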
VCAM1 pot confirm: enhancers of VCAM1 induction in HUVEC – imaging, triplicate retest, confirmation | shares compounds with VCAM1 pot | 230 tested, under 10 active | AID 1034 | activation, % at 2 µM | HUVEC TNFa-stimulated VCAM-1 immunofluorescence imaging;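 active = activation above 30% in triplicate retests at 2 µM, then confirmed by visual review of the well images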;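 note: scaled per plate between unstimulated and TNFa-stimulated DMSO control wells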
* marks the source's active call; other numbers are inactive results. The entries come from a sample that favours hits as a whole.

How did COc1ccc([C@H]2[C@@H](C#N)[C@H](C#N)N3CCCN23)cc1 do in these assays?
VCAM1 pot: 35

How did O=C(CNC(=O)c1ccco1)OCc1ccc(Cl)cc1 do in these assays?
VCAM1 pot: -23

How did CCn1c2ccccc2c2cc(C3N=C(N)Nc4nc5ccccc5n43)ccc21 (stereo unspecified) do in these assays?
VCAM1 pot: 54*; VCAM1 pot confirm: -9

What do the screens show for `CN(C)C(=O)Cn1c(SCC(=O)NC2CCCCC2)nc2ccccc21`?
VCAM1 pot: 1

How did Cc1cccc(-c2nnc(SCCOc3ccc4c(C)cc(=O)oc4c3)o2)c1 do in these assays?
VCAM1 pot: -1

What do the screens show for `O=C(Nc1ccc(N2CCN(C(=O)c3ccco3)CC2)c(Cl)c1)c1cc2ccccc2o1`?
VCAM1 pot: inconclusive; VCAM1 pot confirm: -11

Results for O=C(Oc1csc(=S)n1C(=O)c1ccccc1)c1ccccc1 ?
VCAM1 pot: -98

Results for CC(C)(C)NS(=O)(=O)c1ccc(NC(=O)C(Sc2ccccc2)c2ccccc2)cc1 (stereo unspecified) ?
VCAM1 pot: 11

How did CCCOC(=O)Nc1cc(OC)c(Cl)cc1OC do in these assays?
VCAM1 pot: -5

How did COc1ccc2oc(=O)c(C(=O)n3ccc(C)n3)cc2c1 do in these assays?
VCAM1 pot: 0

What do the screens show for `CCOC(=O)Cn1nc(C)n(-c2ccc(C(C)C)cc2)c1=O`?
VCAM1 pot: 4

How did O=C1CN=C(Nc2cccc(C(F)(F)F)c2)N1C1CCCC1 do in these assays?
VCAM1 pot: 7

How did O=C(N/N=C/C(Cl)=C\c1ccccc1)c1cnccn1 do in these assays?
VCAM1 pot: 63*; VCAM1 pot confirm: -17

What do the screens show for `COc1ccc(-n2nnnc2SCC(=O)c2cc3ccccc3o2)cc1`?
VCAM1 pot: 3

How did O=C(NNC(=O)c1sccc1-n1cccc1)c1cccc(Cl)c1 do in these assays?
VCAM1 pot: -4

Results for Nc1ccc(Oc2ccc3nc(-c4ccccc4)c(-c4ccc([N+](=O)[O-])cc4)nc3c2)cc1 ?
VCAM1 pot: 5

What do the screens show for `O=C(CN1CCC(n2nnc3ccccc32)CC1)Nc1ccc2c(c1)CCC2`?
VCAM1 pot: inconclusive; VCAM1 pot confirm: -14

What do the screens show for `CNc1nc(Oc2ccc(=O)n(C)n2)nc(N2CCOCC2)n1`?
VCAM1 pot: 9

How did COc1ccc(NC2CC(=O)NC2=O)cc1 (stereo unspecified) do in these assays?
VCAM1 pot: -6

What do the screens show for `CCOC(=O)N1CCC(NC(=O)c2cc(S(=O)(=O)N3CCCC3)cn2C)CC1`?
VCAM1 pot: 43*; VCAM1 pot confirm: -5

Results for CN(CC(=O)NCc1ccncc1)S(=O)(=O)c1ccc(F)cc1 ?
VCAM1 pot: -100

Results for O=C(c1ccc(-n2cnnn2)cc1)N1CCCCC1 ?
VCAM1 pot: -2

Results for CCOC(=O)Cc1nnc(NC(=O)COc2ccc(OC)cc2)s1 ?
VCAM1 pot: -1

How did COC(=O)CSC1=C(C#N)C(c2ccc(F)cc2)CC(=O)N1 (stereo unspecified) do in these assays?
VCAM1 pot: 32*; VCAM1 pot confirm: -17

Results for COc1cc(CN2CCC(C(=O)NC3CCCC3)CC2)ccc1O ?
VCAM1 pot: 8

How did CN1CCN(c2ncccc2S(=O)(=O)N2CCCCC2)CC1 do in these assays?
VCAM1 pot: 14

What do the screens show for `Cc1cccc(-c2nnc(-c3cccc(NC(=O)Cc4cccs4)c3)o2)c1`?
VCAM1 pot: -4

Results for CC(=O)/C(=N/Nc1cccc(C)c1)N1CCOCC1 ?
VCAM1 pot: 1

What do the screens show for `Cc1ccccc1/C(N)=N/OC(=O)/C=C/c1ccccc1`?
VCAM1 pot: 38*; VCAM1 pot confirm: -13

How did Cc1nc(-c2cccnc2)sc1C(N)=O do in these assays?
VCAM1 pot: -4

Results for CCOCCCNC(=O)CCSc1ccc(C)cc1 ?
VCAM1 pot: 10

Results for NC(=O)C1CCN(C(=O)CCSc2ccccc2)CC1 ?
VCAM1 pot: 5

How did CCCC(C(=O)NC1CCCC1)N(CCCN1CCOCC1)C(=O)c1snc(C(N)=O)c1N (stereo unspecified) do in these assays?
VCAM1 pot: -78

Results for O=C(Cc1ccccc1)Nn1cnc2ccccc21 ?
VCAM1 pot: -8

How did COc1cccc(/C=N/NC(=O)CC(=O)NCCc2ccc(OC)c(OC)c2)c1 do in these assays?
VCAM1 pot: 5

What do the screens show for `CCOc1ccc(-c2nc(-c3cccnc3)no2)cc1`?
VCAM1 pot: 3

What do the screens show for `CC1=C(C)/C(=N/OC(=O)c2cccc([N+](=O)[O-])c2)C=CC1=O`?
VCAM1 pot: 26

What do the screens show for `O=C(COc1ccccc1)Nc1ccc(OC(F)(F)C(F)F)c(NC(=O)COc2ccccc2)c1`?
VCAM1 pot: -4

What do the screens show for `COc1ccc(CN(C)C2CCCCC2)c(C)c1C`?
VCAM1 pot: 4

How did COCCNC(=O)C(c1cccs1)N(C(=O)Cn1nnc2ccccc21)c1ccc(OC)cc1 (stereo unspecified) do in these assays?
VCAM1 pot: -9

Results for Cc1ccccc1-c1nc(CN2CCC(C(=O)NCCCN3CC(C)CC(C)C3)CC2)c(C)o1 (stereo unspecified) ?
VCAM1 pot: -43

What do the screens show for `Cn1c(Sc2ccc(C(F)(F)F)cc2[N+](=O)[O-])nnc1-c1ccccc1`?
VCAM1 pot: 1

How did O=C(Nc1ccc(-c2cc3ccccc3oc2=O)c(Cl)c1)c1cccnc1 do in these assays?
VCAM1 pot: -8

How did C=CCn1c(SCc2nc3ccccc3c(=O)[nH]2)nnc1-c1cc2cc(Cl)ccc2o1 do in these assays?
VCAM1 pot: 1

What do the screens show for `C/C=C(\C)CN1CCN(c2ccc(C)cc2)CC1`?
VCAM1 pot: -8

How did Cc1cc(NCc2ccccn2)ccc1Br do in these assays?
VCAM1 pot: 3

Results for O=C1CC(c2ccccc2)Cc2nc3ncnn3cc21 (stereo unspecified) ?
VCAM1 pot: -60

What do the screens show for `CCc1nc(SCC(=O)c2cccs2)c2oc3ccccc3c2n1`?
VCAM1 pot: 28*; VCAM1 pot confirm: -14

What do the screens show for `CCOC(=O)c1ccc(-n2[nH]c(-c3ccccc3)cc2=O)cc1`?
VCAM1 pot: 5

What do the screens show for `O=C1O/C(=C/C(=O)N2CCOCC2)c2ccccc21`?
VCAM1 pot: 12

What do the screens show for `COc1ccc(CCN2C(=O)C(O)=C(C(=O)c3ccco3)C2c2cccs2)cc1OC` (stereo unspecified)?
VCAM1 pot: 1

What do the screens show for `COC(=O)c1sccc1NC(=O)c1ccc(Br)s1`?
VCAM1 pot: -53

How did Cc1cc(C)cc(NC(=O)CN2CCc3ccccc3C2)c1 do in these assays?
VCAM1 pot: -1

Results for CC(C)C(OC(=O)c1ccco1)C(=O)NCc1ccccc1 (stereo unspecified) ?
VCAM1 pot: -18

What do the screens show for `O=S(=O)(Cc1cc(Sc2ccc(Cl)cc2)nc(-c2ccccc2)n1)c1ccccc1`?
VCAM1 pot: 50*; VCAM1 pot confirm: -20

What do the screens show for `O=C(N/N=C/C(Br)=C/c1ccccc1)c1n[nH]c2c1CCC2`?
VCAM1 pot: -91

Results for Cc1ccc(-n2nnnc2-c2cnc(-c3cccnc3)nc2C(F)(F)F)cc1 ?
VCAM1 pot: 52*; VCAM1 pot confirm: -10
